Data: PubChem BioAssay (NCI)
This is part of a sample that, as a whole, favours compounds with a hit. Of some 79,000 tested, about 15% had one in any assay. A number with no mark means an inactive call. The source made the active and inactive calls. Cut-off read from the data, not from the text of the source: active = growth inhibition above about 70%; inactive = the rest.

Experiment: NCI Yeast Anticancer Drug Screen. Data for the mgt1 strain (AID 153)
Details: S. cerevisiae mgt1 mutant growth inhibition, active compounds read high
Experimental: Growth inhibition of yeast strains with defined genetic alterations is measured as a screen for potential anti-cancer activity. Selected strains with alterations in DNA damage repair or cell cycle control were exposed to compounds and growth inhibition was measured relative to vehicle treated controls. The strain used in this assay is mgt1

| Structure (SMILES) | growth inhibition (at 1.2 µM) [%] | growth inhibition (at 3.7 µM) [%] | growth inhibition (at 11.0 µM) | growth inhibition (at 33.0 µM) | growth inhibition (at 100.0 µM) |
| --- | --- | --- | --- | --- | --- |
| C=C(C(=O)OC)N1C(=O)CC(C)C1=O (stereo not given) | 16 | 6 | 9% | 27% | 71% (active) |
| OC1(c2ccccc2)C2CC=CC2C1(c1ccccc1)c1ccccc1 (stereo not given) | -4 | -2 | -5% | -4% | 16% |
| COC(=O)/C(C#N)=C\NC(=S)C(N)=S | 9 | 21 | 79% (active) | 99% (active) | 98% (active) |
| CC(C)OC(=O)NNc1c(Cl)cc(Cl)cc1Cl | -2 | -2 | 2% | 8% | 5% |
| Nc1cc2ccccc2cc1N | -30 | -42 | -33% | -23% | -18% |
| CCC[CH2][Ge]([CH2]CCC)([CH2]CCC)[O]C(=O)C(O)c1ccccc1 (stereo not given) | -1 | -1 | 10% | 93% (active) | 99% (active) |
| CC1=C(C)C(=O)C2=C(OCCO2)C1=O | -8 | -2 | -2% | 3% | 43% |
| CC(C)(C)c1ccc2c(c1)C(=O)c1ccccc1C2=O | -3 | -9 | -7% | -7% | -4% |
